Source: PubChem BioAssay (Johns Hopkins Ion Channel Center)
KCNQ2 block – KCNQ2 (rat) channel inhibition; O88943; CHO-K1 KCNQ2, FluxOR thallium flux, 20 min; stronger effect = lower value; B-score at 10 µM; 310,000 compounds, 1.1% hits;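 active = fluorescence ratio B-score at most minus 3 library SDs, with starting brightness B-score within 2 library SDs, cut at about -5.5 in these data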
Target sequence (O88943 whole entry, looked up): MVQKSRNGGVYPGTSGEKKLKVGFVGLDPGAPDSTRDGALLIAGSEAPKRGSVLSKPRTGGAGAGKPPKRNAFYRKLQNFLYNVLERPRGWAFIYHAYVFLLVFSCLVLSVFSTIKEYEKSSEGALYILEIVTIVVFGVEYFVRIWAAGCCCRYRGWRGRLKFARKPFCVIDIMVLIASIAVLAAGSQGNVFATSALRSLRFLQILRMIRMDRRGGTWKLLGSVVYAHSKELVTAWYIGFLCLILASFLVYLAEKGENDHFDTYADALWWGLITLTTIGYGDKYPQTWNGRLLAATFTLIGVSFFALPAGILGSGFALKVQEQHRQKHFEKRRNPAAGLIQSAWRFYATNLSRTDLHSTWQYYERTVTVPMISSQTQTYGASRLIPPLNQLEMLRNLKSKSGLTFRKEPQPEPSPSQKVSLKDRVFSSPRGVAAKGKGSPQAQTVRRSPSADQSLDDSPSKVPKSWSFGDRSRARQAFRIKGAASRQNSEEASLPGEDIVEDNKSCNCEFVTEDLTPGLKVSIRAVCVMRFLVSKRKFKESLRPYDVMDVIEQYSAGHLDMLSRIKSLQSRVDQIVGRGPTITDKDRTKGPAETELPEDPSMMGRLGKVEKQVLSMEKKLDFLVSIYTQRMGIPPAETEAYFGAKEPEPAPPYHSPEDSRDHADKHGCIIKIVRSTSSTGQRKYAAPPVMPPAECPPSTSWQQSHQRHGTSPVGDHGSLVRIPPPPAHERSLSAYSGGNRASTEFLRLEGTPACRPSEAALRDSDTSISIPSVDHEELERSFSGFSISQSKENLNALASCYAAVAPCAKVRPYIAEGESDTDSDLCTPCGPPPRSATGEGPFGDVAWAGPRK
KCNQ2 pot – enhances the rat KCNQ2 potassium channel; B-score at 10 µM; CHO-K1 KCNQ2, FluxOR thallium flux fluorescence; stronger effect = higher value; AID 2239; 310,000 compounds, 0.54% hits; O88943;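 active = fluorescence ratio B-score at least 3 SD of library B-scores, with initial fluorescence B-score within 3 of them, cut at about 5.3 in these data; same plate scores as AID 2156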;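 also: B-score of peak minus minimum over baseline fluorescence ratio after K+ and Tl+ stimulus; positive B-score means potentiation of KCNQ2 with more thallium influx and brighter signal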
Kir21 confirm – confirmation of mouse Kir2.1 potassium channel inhibitors; shares compounds with KCNQ2 pot; Kir2.1-expressing cells, FluxOR thallium flux fluorescence; stronger effect = lower value; Tl flux remaining, % of negative control (stronger effect = lower value), % at 10 µM; 2,300 compounds, 41% hits; AID 2032;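 active = Primary-screen hit whose thallium flux fell at least 3 control SD below untreated wells in both duplicates, with normal baseline fluorescence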;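 also: 0% = blank wells without stimulus and 100% = stimulated no-compound controls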
HEK293 ctr – parental HEK293 activity in Kir2.1 inhibitor counter-screen; shares compounds with KCNQ2 pot; parental HEK293 cells, FluxOR thallium flux fluorescence; 0% = unstimulated blank wells; FluxOR signal as % of negative control (100 = no effect), % at 10 µM; 2,300 compounds, 19% hits;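 active = dye signal at least 3 control SD above or below untreated wells in both duplicates, raw fluorescence within 3, either direction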;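 also: percent is based on the flux ratio of peak minus minimum fluorescence over baseline F0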
CHO-K1 ctr – alters thallium flux in parental CHO-K1 cells, KCNQ2 counter-screen | shares compounds with KCNQ2 pot | FluxOR thallium flux fluorescence; zero = vehicle mean+3SD, 100% = vehicle-minus-blank window | activity increase over 3SD of controls, % at 10 µM | 1,200 compounds, 43% hits | AID 2282;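 active = signal rise of at least 3 SD above the untreated control mean, in both duplicate wells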;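 also: counter screen of KCNQ2 potentiator hits so any rise reflects channel-independent effects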
KCNQ1 sel pot – selectivity of KCNQ2 potentiators: effect on human KCNQ1; activation over 3SD threshold, % at 10 µM; CHO KCNQ1 stable, FluxOR thallium flux fluorescence; beyond 3SD, as % of vehicle-control signal; shares compounds with KCNQ2 pot; 1,200 compounds, 28% hits; AID 2283;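 active = fluorescence ratio rise of at least 3 SD of vehicle wells above their mean, in both replicate wells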;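 also: 0% = vehicle mean plus 3 SD and 100% = vehicle minus unstimulated blank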
KCNQ2 pot confirm – confirmation of rat KCNQ2 potassium channel potentiators; shares compounds with KCNQ2 pot; CHO-KCNQ2 cells, FluxOR thallium flux fluorescence; potentiation, less the hit threshold, % at 10 µM; 1,200 compounds, 68% hits; AID 2287;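 active = fluorescence ratio rising 3 SD or more over the vehicle control mean in both replicates, plus primary screen hit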;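 also: peak minus minimum thallium fluorescence divided by baseline after K/Tl stimulus; 0% = vehicle mean plus 3 SD and 100% = vehicle minus unstimulated blank difference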
Kir21 spec – mouse Kir2.1 off-target activity of KCNQ2 potentiators. shares compounds with KCNQ2 pot. HEK293 Kir2.1, FluxOR thallium flux fluorescence. activity over 3SD threshold, % at 10 µM. 1,200 compounds, 2% hits;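 active = fluorescence ratio rise of at least 3 SD above the vehicle-control mean, seen in both replicates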;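 also: 0% = vehicle mean plus 3 SD and 100% = vehicle minus no-stimulus blank window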
KCNQ2 W236L MoA – rat KCNQ2 W236L mutant potentiation by KCNQ2 potentiators | shares compounds with KCNQ2 pot | CHO KCNQ2-W236L, automated patch clamp current | current increase over 3SD of negative controls (%), stronger effect = higher value, % at 25 µM | 940 compounds, 10% hits | AID 2558;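 active = current increase at least 3 SD of the untreated controls above them in both duplicate recordings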
* marks the source's active call; other numbers are inactive results; i = inactive; / = no result shown. In the library only some 1.6% were active in any assay of this set; here they are far more common.

SMILES	KCNQ2 block	KCNQ2 pot	Kir21 confirm	HEK293 ctr	CHO-K1 ctr	KCNQ1 sel pot	KCNQ2 pot confirm	Kir21 spec	others
Cc1ccc(/C=N/Nc2nc(C(C)(C)C)cs2)o1	i	6.92*	i	70.5%*	-8.2	-27.0	-3.0	-32.9	KCNQ2 W236L MoA=i
C/C(=N/OCO/N=C(/C)c1ccc(F)cc1)c1ccc(F)cc1	i	/	/	/	/	/	/	/
CC(C)(C)C(=O)NC(=S)NNC(=O)c1sc2ccccc2c1Cl	i	11.7	/	/	/	/	/	/
Cc1c(OCC(=O)NCCN2CCOCC2)ccc2c(-c3ccccc3)cc(=O)oc12	i	/	/	/	/	/	/	/
CSCCC(NC(=O)c1ccc([N+](=O)[O-])cc1Cl)C(=O)OC(C)C(=O)NCc1ccco1 (configuration not stated)	i	/	/	/	/	/	/	/
CCc1nc(C)cn1S(=O)(=O)c1ccc(Cl)c(Cl)c1Cl	i	/	/	/	/	/	/	/
COC(=O)CCC(=O)c1ccn(S(=O)(=O)c2ccccc2)c1	i	/	/	/	/	/	/	/
Fc1cccc2sc(Nc3nc4cc5c(cc4s3)OCCO5)nc12	i	3.52	/	/	/	/	/	/
Cc1cccc2cc(C#N)c(NCCCNS(=O)(=O)c3ccc(Cl)cc3)nc12	i	0.45	/	/	/	/	/	/
O=C(CCN1CCc2ccccc21)c1ccc2c(c1)OCCO2	i	0.36	/	/	/	/	/	/
Cc1cc(Cl)ccc1OCC(=O)NCCC(=O)O	i	1.02	/	/	/	/	/	/
CCOc1ccc(OCC(O)CN2CCc3ccccc3C2)cc1 (configuration not stated)	i	/	/	/	/	/	/	/
CCN(C1CCCCC1)S(=O)(=O)CCNC(=O)c1ccccc1	i	0.2	/	/	/	/	/	/
CCN(CC)C(=O)CC(c1ccccc1)c1ccco1 (configuration not stated)	i	/	/	/	/	/	/	/
CCCCCCN(C(=O)CCCCCN1C(=O)NC(c2ccc(-c3ccccc3)cc2)C(C(=O)OCc2ccccc2)=C1C)C(C(=O)NCCCC)c1ccc(O)c(C(=O)OC)c1 (configuration not stated)	i	0.36	/	/	/	/	/	/
Oc1c(Cl)cc(Cl)cc1C=Nc1ccc(Br)cc1	i	7.06*	i	i	-19.5	30.8*	15.6*	-25.4	KCNQ2 W236L MoA=i
Cc1ccc(NC(=O)C(C)OC(=O)Cc2c[nH]c3ccccc23)cc1 (configuration not stated)	i	0.34	52.5%*	i	/	/	/	/
CC(C)N(Cc1ccccc1)S(=O)(=O)c1ccc(Cl)nc1	i	/	65.0%*	i	/	/	/	/
O=C(NC(=S)N1CCN(c2ccc(Cl)cc2[N+](=O)[O-])CC1)c1cccs1	i	5.54*	i	151.0%*	52.8*	23.6*	8.6*	-32.1	KCNQ2 W236L MoA=i
Cc1cc2ccccc2nc1SCC(=O)NC1CCCCC1	i	11*	i	i	-55.8	-18.4	11.3*	-35.5	KCNQ2 W236L MoA=i
Cc1cc(C)c2nc(N3CCCC(C(=O)NCCCN4CCOCC4)C3)sc2c1 (configuration not stated)	i	/	/	/	/	/	/	/
Cc1cccc(N(Cc2ccccc2)C(=O)c2cccc(S(=O)(=O)N3CC(C)OC(C)C3)c2)c1 (configuration not stated)	i	/	/	/	/	/	/	/
O=c1c2cccnc2[nH]c(=S)n1CCC1=CCCCC1	i	12.3*	i	277.5%*	7.6*	-13.6	48.4*	-23.0	KCNQ2 W236L MoA=i
O=c1c(Cl)c(NCc2ccccc2Cl)cnn1C12CC3CC(CC(C3)C1)C2	i	/	/	/	/	/	/	/
O=C(NC1CCSc2ccccc21)c1cc(S(=O)(=O)N2CCOCC2)ccc1Cl (configuration not stated)	i	/	/	/	/	/	/	/
SMILES	KCNQ2 block	KCNQ2 pot	Kir21 confirm	HEK293 ctr	CHO-K1 ctr	KCNQ1 sel pot	KCNQ2 pot confirm	Kir21 spec	others
CC(C)OP(=O)(OC(C)C)C(O)c1cccc([N+](=O)[O-])c1 (configuration not stated)	i	0.17	/	/	/	/	/	/
CNC(=O)c1sccc1SCc1c(Cl)cccc1Cl	i	/	46.0%*	i	/	/	/	/
CCn1cc(S(=O)(=O)Nc2ncccn2)cn1	i	0.2	/	/	/	/	/	/
COc1ccc(NC(=O)c2cc(OC)c(OC)c(OC)c2Br)cc1OC	i	2.68	/	/	/	/	/	/
NC(=O)c1nnn(-c2nonc2N)c1-c1ccc([N+](=O)[O-])cc1	i	0.88	/	/	/	/	/	/
NS(=O)(=O)c1ccc(NC(=O)Nc2ccc(C(F)(F)F)cc2)cc1	i	0.35	/	/	/	/	/	/
O=C(Nc1ccccc1Cl)C1CCCN(S(=O)(=O)c2ccc(-n3cnnn3)cc2)C1 (configuration not stated)	i	/	/	/	/	/	/	/
COc1ccc(CC(=O)Nc2nnc(C(C)(C)C)s2)cc1OC	i	0.45	/	/	/	/	/	/
CC1c2ccsc2CCN1S(=O)(=O)c1ccccc1 (configuration not stated)	i	0.51	52.5%*	i	/	/	/	/
CCCCn1c(-c2csc(CCC)c2)n[nH]c1=S	i	9.07*	i	171.5%*	-13.7	-14.3	19.6*	-48.7	KCNQ2 W236L MoA=i
CN(C)C1C(=O)c2ccccc2C1=O	i	1.1	/	/	/	/	/	/
COc1cc(CNCCc2ccc(F)cc2)ccc1OCc1ccc(Cl)nc1	i	/	32.5%*	i	/	/	/	/
O=C(Nc1ccccc1Cl)c1cc(S(=O)(=O)N2CCCCC2)ccc1N1CCOCC1	i	/	/	/	/	/	/	/
COc1cc(CO)cc(Br)c1OCC(=O)Nc1cccc2ccccc12	i	/	/	/	/	/	/	/
COc1ccc(NC(=S)NC(=O)c2csnn2)cc1	i	10.7*	i	242.5%*	21.2*	-10.5	29.9*	-19.2	KCNQ2 W236L MoA=i
N#CC1=C(SCc2ccccc2)NC(=O)CC1c1ccco1 (configuration not stated)	i	/	41.0%*	i	/	/	/	/
Cc1cc(C(=O)Nn2c(-c3ccc(Br)cc3)nc3ccccc3c2=O)ccc1[N+](=O)[O-]	i	/	/	/	/	/	/	/
Cc1ccc(NC(=O)CNc2cccc(S(=O)(=O)N3CCCC3)c2)cc1F	i	5.51*	i	i	-35.9	-11.3	-0.3	-47.5
CCOC(=O)N1CCN(C(=O)c2cn(CC)c3ccc(S(=O)(=O)N4CC(C)CC(C)C4)cc3c2=O)CC1 (configuration not stated)	i	5.12	/	/	/	/	/	/
CNC(=O)NNC(=O)c1nc(-c2ccccc2)c(C)o1	i	2.26	/	/	/	/	/	/
Cc1cc2[nH]c3c(c[n+](C)c4ccccc34)c2cc1C	i	/	i	i	/	/	/	/
CC(C)(C)c1ccc(OCCC(=O)Nc2ccc(N3CCOCC3)cc2N2CCOCC2)cc1	i	7.97*	/	/	-5.7	-37.1	-16.0	-43.7
CC(CCc1ccccc1)NCc1cccc2ccccc12 (configuration not stated)	i	/	19.0%*	i	/	/	/	/
